Laboratory results: PubChem BioAssay (NCATS)
Results filed as inconclusive are left out. Calls of active or inactive are those of the source. Calls come from the whole dose curve; as a rule, active = well fitted inhibition curve with a large enough effect; inconclusive = small, poorly fitted or top-dose-only effect; inactive = flat fitted curve, though single readings scatter.

tested on: astro; test: Drug repurposing screens with cells derived from glioblastoma tumor samples (AID 1345199); settings: viability, ATP luminescence, 48 h; series mostly up to 45.9 µM; activity, negative = cell killing: at the top concentration; note: nearly all actives have a fitted effect of over 40% in size
Description: CD133+ cells were isolated from GBM patient biopsies and cultured as neurospheres. Neurospheres from four patients were used to screen the NCATS pharmaceutical collection (NPC) library of approved drugs and bioactive compounds. […] The neurospheres were incubated with drugs for 48 hours in 1536-well format, then assayed with an ATP content cell viability assay. […] These hits were cherry picked to confirm activity in the four original GBM lines screened plus three other slower growing GMB lines (unable to yield enough cells for a full primary screen). Variable activities of the confirmed primary hits in the different GBM patient lines were observed. The patient line 206 responded to the greatest number of compounds and line 923 responded to the least amount of active compounds.
% is set by controls: 0 for no effect and ±100 for the full control effect; potency is the fitted concentration of half-maximal effect.

Row | SMILES | activity, negative = cell killing | Potency
1 | CCCCOc1ccc(CC(=O)NO)cc1 | -21.6% [at 21.2 µM] (inactive) | 
2 | CC(C)OC(=O)C(C(=O)OC(C)C)=C1SC=CS1 | -21% (inactive) | 
3 | Cc1noc(NS(=O)(=O)c2ccc(N)cc2)c1C |  | inactive
4 | CC1=NN(c2ccccc2)C(=O)C1 | -23.8% (inactive) | 
5 | CC(C)(C#N)c1cc(Cn2cncn2)cc(C(C)(C)C#N)c1 | -18.3% (inactive) | 
6 | CNNCc1ccc(C(=O)NC(C)C)cc1 | -9.39% (inactive) | 
7 | CC(C(=O)O)c1ccc2c(c1)CC(=O)c1ccccc1S2 (stereo not given) | -25.3% (inactive) | 
8 | Cc1ccnc2c1NC(=O)c1cccnc1N2C1CC1 | -14.3% (inactive) | 
9 | CC1(C)[C@H](C(=O)O)N2C(=O)C[C@H]2S1(=O)=O | 4.13% (inactive) | 
10 | COc1ccc(C(=O)CC(=O)c2ccc(C(C)(C)C)cc2)cc1 | -13.2% (inactive) | 
11 | COc1ccc(-c2ccc3cc(C(=O)O)ccc3c2)cc1C12CC3CC(CC(C3)C1)C2 | -45.8% (inactive) | 
12 | C[C@@H](NCCCc1cccc(C(F)(F)F)c1)c1cccc2ccccc12 |  | 22.4 µM (active)
13 | Cc1cc(NS(=O)(=O)c2ccc(N)cc2)no1 | -15.5% (inactive) | 
14 | NC(=O)N1c2ccccc2CC(=O)c2ccccc21 | -27.7% (inactive) | 
15 | CCOCC(O)COc1ccc(NC(=O)CC[S+](C)C)cc1 (stereo not given) | -7.14% (inactive) | 
16 | Cc1cccc(Nc2ccncc2S(=O)(=O)NC(=O)NC(C)C)c1 | -20.9% [at 21.2 µM] (inactive) | 
17 | Cc1cccc(N(C)C(=S)Oc2ccc3ccccc3c2)c1 | -15.4% [at 21.2 µM] (inactive) | 
18 | CN1CCN(c2c(F)cc3c(=O)c(C(=O)O)cn4c3c2OCN4C)CC1 | -11.5% (inactive) | 
19 | COc1ccccc1OCC(O)COC(N)=O (stereo not given) | -14.1% [at 21.2 µM] (inactive) | 
20 | CCCc1cc(C(N)=S)ccn1 | -13.7% (inactive) | 

Row | SMILES | activity, negative = cell killing | Potency
21 | CC(C)C1CCC(C(=O)N[C@H](Cc2ccccc2)C(=O)O)CC1 (stereo not given in full) | -17.4% (inactive) | 
22 | C[C@@H]1CN(c2c(F)c(N)c3c(=O)c(C(=O)O)cn(C4CC4)c3c2F)C[C@H](C)N1 | -15.1% (inactive) | 
23 | CN(CCOc1ccc(CC2SC(=O)NC2=O)cc1)c1ccccn1 (stereo not given) | -23.3% (inactive) | 
24 | CCN(CC)CCn1c(=O)c(Cc2ccc(OC)cc2)nc2ccccc21 | -14% (inactive) | 
25 | Nc1ccc(S(=O)(=O)Nc2ccccn2)cc1 | -10.9% [at 21.2 µM] (inactive) | 
26 | CC(=O)CC(c1ccccc1)c1c(O)c2ccccc2oc1=O (stereo not given) |  | inactive
27 | O=S(=O)(c1cccc2cnccc12)N1CCCNCC1 | -12.6% (inactive) | 
28 | CC(C)(C)C(=O)OCOP(=O)(COCCn1cnc2c(N)ncnc21)OCOC(=O)C(C)(C)C | -27.3% (inactive) | 
29 | C[C@]12C=CC(=O)C=C1CC[C@@H]1[C@@H]2C(=O)C[C@@]2(C)[C@H]1CC[C@]2(O)C(=O)CO | -15.3% (inactive) | 
30 | CS(=O)(=O)c1ccc([C@@H](O)[C@@H](CO)NC(=O)C(Cl)Cl)cc1 | 10.2% [at 21.2 µM] (inactive) | 
31 | CN(C)CCc1c[nH]c2ccc(CS(=O)(=O)N3CCCC3)cc12 | -14.1% (inactive) | 
32 | Cc1oc(=O)oc1CN1CCN(c2cc3c(cc2F)c(=O)c(C(=O)O)c2n3C(C)S2)CC1 (stereo not given) | -19.8% (inactive) | 
33 | CC(=O)[C@H]1CC[C@H]2[C@@H]3CC=C4C[C@@H](O)CC[C@]4(C)[C@H]3CC[C@]12C | -10.2% (inactive) | 
34 | O=C(O)CCn1c2c(c3ccccc31)C[C@H](NS(=O)(=O)c1ccc(F)cc1)CC2 | -15.2% (inactive) | 
35 | CO[C@@H]1[C@@H](OC(N)=O)[C@@H](O)[C@H](Oc2ccc3c(O)c(NC(=O)c4ccc(O)c(CC=C(C)C)c4)c(=O)oc3c2C)OC1(C)C | -9.42% [at 21.2 µM] (inactive) | 
36 | CCOc1cc(N)c(Cl)cc1C(=O)NCC1CN(Cc2ccc(F)cc2)CCO1 (stereo not given) | -9.69% (inactive) | 
37 | Cc1onc(-c2ccccc2Cl)c1C(=O)N[C@@H]1C(=O)N2[C@@H]1SC(C)(C)[C@@H]2C(=O)O | -8.78% [at 21.2 µM] (inactive) | 
38 | CCC(=O)O[C@]1(C(=O)CCl)[C@@H](C)C[C@H]2[C@@H]3CCC4=CC(=O)C=C[C@]4(C)[C@@]3(F)[C@@H](O)C[C@@]21C | -15.1% (inactive) | 
39 | Nc1nc(F)nc2c1ncn2[C@@H]1O[C@H](CO)[C@@H](O)[C@@H]1O |  | inactive
40 | CCCN[C@H]1CCc2nc(N)sc2C1 | -6.2% (inactive) | 
